# Source: PubChem BioAssay AID485318 (Broad Institute, 2010)
# The campaign covered roughly 1,400 compounds. Fewer than 10 were called active.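 Rule for the calls: active = fluorescence-lowering compounds whose fitted half-maximal concentration is at or below ten times the highest valid dose tested; inconclusive = flat curve at 30 to 70% inhibition, or poor fit; inactive = the rest.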 A selection follows.
# Target: Histone deacetylase 3 (Homo sapiens) (UniProt O15379)
# Test: inhibition of human HDAC3 enzymatic activity – biochemical, fluorescence, cherry-picked samples, counter-screen for JMJD2C/GASC1 demethylase inhibitor project, dose response (AID 485318);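 note: enzyme preincubated with compound before substrate and trypsin were added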
# Conditions: recombinant HDAC3, fluorogenic peptide/trypsin coupled; series mostly up to 12 µM
# Chain of Histone deacetylase 3 (Homo sapiens) (O15379 whole entry, looked up): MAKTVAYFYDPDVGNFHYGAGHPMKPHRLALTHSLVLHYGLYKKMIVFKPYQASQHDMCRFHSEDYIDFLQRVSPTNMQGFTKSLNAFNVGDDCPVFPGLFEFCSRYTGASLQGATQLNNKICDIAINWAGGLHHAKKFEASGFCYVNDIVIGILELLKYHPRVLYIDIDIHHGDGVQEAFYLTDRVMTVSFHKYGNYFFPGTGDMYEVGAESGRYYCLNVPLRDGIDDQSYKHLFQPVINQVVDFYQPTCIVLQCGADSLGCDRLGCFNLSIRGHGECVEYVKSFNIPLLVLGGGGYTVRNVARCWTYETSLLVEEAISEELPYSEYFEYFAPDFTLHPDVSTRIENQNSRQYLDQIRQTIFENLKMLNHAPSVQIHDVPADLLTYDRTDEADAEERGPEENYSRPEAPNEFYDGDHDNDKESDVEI
row,Structure (SMILES),outcome
1,O=C(CSc1nnnn1-c1ccc(Cl)cc1)N1CCc2ccccc2C1,inactive
2,CN(C)c1ccc(C(=O)OCC(=O)N2CCCC2)cc1,inactive
3,Cc1ccc(S(=O)(=O)NCCC(=O)OCC(=O)Nc2ccccc2Cl)cc1,inactive
4,Cc1ccc(S(=O)(=O)NC(=O)NCc2ccc(Cl)cc2)cc1,inactive
5,O=c1cc(N/N=C/c2ccccc2)[nH]c(=O)[nH]1,inactive
6,COc1ccc(NC(=O)N(C)C[C@H]2Oc3c(NS(=O)(=O)c4cccs4)cccc3C(=O)N([C@H](C)CO)C[C@@H]2C)cc1,inactive
7,COCCCNC(=S)NNC(=O)c1ccccn1,inactive
8,Cc1ccc(OCCSc2nnc(-c3cccs3)n2C)cc1,inactive
9,CCCC(=O)Nc1ccc(Oc2ccc(NC(=O)CCC)cc2)cc1,inactive
10,COCCCn1c(SCC(=O)NCc2ccco2)nc2sc3c(c2c1=O)CCC3,inactive
11,CC(C)(C)c1ccc(-c2csc(NNC3=NCCCCC3)n2)cc1,inactive
12,CC(OC(=O)c1ccc([N+](=O)[O-])s1)C(=O)Nc1ncc(Cl)cc1Cl (centres undefined),inactive
13,O=C(c1ccc(Cn2cc([N+](=O)[O-])cn2)o1)N1CCCCCC1,inactive
14,COc1ccccc1C(=O)OCc1c(-c2ccccc2)ncc2ccccc12,inactive
15,Cc1ccc2nc(-c3cccc(NS(C)(=O)=O)c3)cc(-c3ccccc3)c2c1,inactive
16,COC(=O)C1=C(C)N(CCc2cc(OC)c(OC)c(OC)c2)C(=O)N[C@H]1c1cccs1,inactive
17,COc1ccc(CNCC(=O)Nc2sccc2C#N)cc1,inactive
18,Cc1nn(-c2cccc(C(=O)O)c2)c(C)c1Oc1ccccc1O,inactive
19,CCSCC1COC(c2cccn2Cc2ccc(C)cc2)=N1 (centres undefined),inactive
20,COC(=O)CCC(=O)N1CCOCCOCCN(C(=O)CCC(=O)OC)CCOCCOCC1,inactive
21,O=C1c2sc3nc4c(c(=O)n3c2C(=O)N1c1ccccc1)CCC4,inactive
22,CC(=O)OC(C(=O)NCc1ccc2c(c1)OCO2)c1ccccc1Cl (centres undefined),inactive
23,CCC(=O)Nc1cc2c(cc1C(=O)CC)OCCO2,inactive
24,CCOC(=O)c1cc2n(n1)C(C(F)(F)F)CC(C)N2 (centres undefined),inactive
25,CCCCNC(=O)c1nn2cc(Br)cnc2c1Br,inactive

row,Structure (SMILES),outcome
1,Clc1ccc(N=c2ssnc2Cl)nc1,inactive
2,O=C(c1ccsc1)N1CCN(C(=O)c2cccs2)CC1,inactive
3,COc1ccc2sc(-c3ccc(S(C)(=O)=O)cc3)c(C#CCO)c2c1,inactive
4,COc1ccc(CCN=C(NS(=O)(=O)c2ccc(Cl)cc2)c2ccccc2)cc1,inactive
5,CCN(CC)CCSc1nc2ccccc2c(=S)n1-c1ccccc1,inactive
6,O=C(Cn1nc(-c2ccc(Cl)cc2)ccc1=O)NCC1COCCO1 (centres undefined),inactive
7,CCC(C)(C)NC(=O)C(c1ccc(C)o1)N(Cc1cccs1)C(=O)Cn1nnc2ccccc21 (centres undefined),inactive
8,CCC(=O)N1CCc2cc(Br)cc(S(=O)(=O)CC(=O)OC)c21,inactive
9,CCN(CC(=O)Nc1ccc2c(c1)OCCO2)C(=O)CC1CCCC1,inactive
10,O=C(CSc1nc(O)c(Cc2ccccc2)c(=O)[nH]1)c1ccccc1,inactive
11,Cc1ccc(CSc2ncnc3onc(C)c23)cc1,inactive
12,CCOC(=O)c1c(NC(=O)c2cc(-c3ccc(O)cc3)on2)sc(C(C)=O)c1C,inactive
13,C[C@@H](CN1CCC[C@H]1CN1C(N)=NC[C@@H]1Cc1ccccc1)N1C[C@@H](Cc2ccccc2)N(CCc2ccc(Cl)c(Cl)c2)C1=N,inactive
14,O=C(CSc1nc(-c2ccco2)cc(C(F)(F)F)n1)Nc1ccc(C(=O)N2CCCCC2)cc1,inactive
15,COc1cccc(OC)c1C(=O)NC(=S)N1CCOCC1,inactive
16,COc1cccc(-n2nnc3c(=O)n(Cc4ccccc4F)cnc32)c1,inactive
17,CCn1c(SCC(=O)NCc2ccco2)nnc1-c1cccs1,inactive
18,CSc1nc(N)nc2c1ncn2CC(=O)N[C@H](C)c1cccc2ccccc12,inactive
19,COC(=O)C1=C(C)N(Cc2ccccc2)C(=NCCc2c[nH]c3ccccc23)N[C@H]1c1ccccc1,inactive
20,CC(=O)c1c(C)[nH]c(C(=O)NCCC2=CCCCC2)c1C,inactive
21,COc1ccc(S(=O)(=O)Nc2ccc3c(c2)CC(=O)N([C@@H](C)CO)C[C@H](C)[C@@H](CN(C)S(=O)(=O)c2ccc(F)cc2)O3)cc1,inactive
22,COc1ccccc1NC(=O)COC(=O)c1[nH]c(=O)[nH]c(=O)c1N,inactive
23,Cc1cccc(N2CC(C(=O)Nc3nnc(SCC(=O)Nc4nccs4)s3)CC2=O)c1 (centres undefined),inactive
24,CN(C)c1nc(C(=O)Nc2ccccc2)nc(N(C)C)n1,inactive
25,CCOc1ccc(-c2nc(CSCC(=O)NC3CCCc4ccccc43)c(C)o2)cc1 (centres undefined),inactive

row,Structure (SMILES),outcome
1,Cc1cc2cc3c(cc2nc1SCC(=O)N1CCOCC1)OCO3,inactive
2,CC(C)(C)OC(=O)CNC(=O)c1[nH]cnc1C(=O)N[C@@H](CCCCN)C(=O)OC(C)(C)C,inactive
3,COc1ccc(OC)c(Nc2nnc(C)c(=O)[nH]2)c1,inactive
4,O=C(O)CCCNC(=O)c1cccc(C(=O)NCCCC(=O)O)n1,inactive
5,O=C(O)c1cc(O)c2c(c1)[C@@H]([C@H]1c3cc(C(=O)O)cc(O)c3C(=O)c3c(O[C@@H]4O[C@H](CO)[C@@H](O)[C@H](O)[C@H]4O)cccc31)c1cccc(O[C@@H]3O[C@H](CO)[C@@H](O)[C@H](O)[C@H]3O)c1C2=O,inactive
6,CN(C)CCNC(=O)c1onc(CSc2ccncc2)c1C(=O)NCCN(C)C,inactive
7,N#CC(C(=O)NCCc1ccccc1)c1nc2ccccc2nc1N1CCOCC1 (centres undefined),inactive
8,COc1ccc(NC(=O)CNC(=O)c2nn(-c3ccc(OC)c(Cl)c3)c(=O)c3ccccc23)c(OC)c1,inactive
9,Cc1ccc(-c2noc(C3CCN(S(C)(=O)=O)CC3)n2)o1,inactive
10,Cc1nnc(N2C(=O)c3cccc4c([N+](=O)[O-])ccc(c34)C2=O)s1,inactive
11,CCOC(=O)CCCCCC(=O)Nc1ccc2c(c1)CC(=O)N([C@@H](C)CO)C[C@H](C)[C@@H](CN(C)C(=O)Nc1ccc3c(c1)OCO3)O2,inactive
12,CSc1ccccc1C(=O)Nc1ccc(C)c(C)c1,inactive
13,CC(C)N(C(=O)[C@H]1CC(CC(=O)NCc2cccc(C(F)(F)F)c2)C(=O)N2CCc3c([nH]c4ccccc34)[C@]12C)C(C)C (some centres undefined),inactive
14,N#Cc1ccc(C23OCCN2CCn2nc4ccccc4c23)cc1 (centres undefined),inactive
15,CCc1ccc(NC(=O)C/C(C)=N/NC(=O)COc2ccc(C)cc2Br)cc1,inactive
16,COc1ccc(-c2csc(NNC3=NCCCCC3)n2)cc1,inactive
17,CC1(C)C2CCC1(CS(=O)(=O)N1CCN(c3ccccc3F)CC1)C(=O)C2 (centres undefined),inactive
18,Cc1ccc(O)c(C(=O)c2cc(C#N)c(=O)n(CC3CCCO3)c2)c1 (centres undefined),inactive
19,CCOC(=O)c1ccc2c(c1)nc(COc1ccc3ccccc3c1)n2CC,inactive
20,O=C(NCc1ccccn1)c1ccc(OC2CCN(Cc3cccs3)CC2)cc1,inactive
21,CCOC(=O)c1sc(Nc2nc(OC)cc(OC)n2)nc1C,inactive
22,CN(C)C(=O)c1cccc(-c2csc(N3CCC(C(N)=O)CC3)n2)c1,inactive
23,COc1ccc(-c2ccc3oc(-c4ccsc4)cc(=O)c3c2)cn1,inactive
24,COc1ccc(CCNC(=O)c2cccc(NS(=O)(=O)c3ccccc3F)c2)cc1OC,inactive
